Assay outcomes as filed in PubChem.
CHO-K1 Ca ag – M1 agonist counterscreen hit in parental CHO-K1 cells; Fluo-8 calcium fluorescence; scaled to maximal ATP response, vehicle zero; activation, % at 3 µM; 0.48% of 360,000 active; AID 602248; in the data active = activation above about 15%;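 note: untransfected CHO-K1 host cells lacking M1 receptor as counterscreen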
M4 ag – agonists of human muscarinic M4 receptor (CHRM4). CHO-K1 hM4/Gqi5, Fluo-8 calcium fluorescence; vehicle 0%, full acetylcholine response 100%. activation, % at 3 µM. 0.14% of 360,000 active;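 active = activation above the run mean over all test wells plus 3 SD, cut at about 32% in these data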;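 note: peak over basal fluorescence ratio per well then scaled between controls; 0% = DMSO wells and 100% = acetylcholine at EC100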
Target sequence (P08173 whole entry, looked up): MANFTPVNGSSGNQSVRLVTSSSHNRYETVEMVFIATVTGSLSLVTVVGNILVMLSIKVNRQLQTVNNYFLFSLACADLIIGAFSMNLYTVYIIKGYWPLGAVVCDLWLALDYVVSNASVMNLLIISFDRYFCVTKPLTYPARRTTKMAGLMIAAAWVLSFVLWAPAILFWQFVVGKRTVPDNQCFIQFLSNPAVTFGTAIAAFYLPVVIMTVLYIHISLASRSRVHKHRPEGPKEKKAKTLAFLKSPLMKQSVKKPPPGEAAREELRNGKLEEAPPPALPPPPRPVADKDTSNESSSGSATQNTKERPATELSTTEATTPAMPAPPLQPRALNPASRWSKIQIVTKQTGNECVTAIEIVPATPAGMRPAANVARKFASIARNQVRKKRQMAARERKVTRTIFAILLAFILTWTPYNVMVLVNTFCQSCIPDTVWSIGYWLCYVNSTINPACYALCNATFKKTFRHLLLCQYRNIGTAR
CHRM4 PAM – positive allosteric modulators of human muscarinic M4 receptor; 0.4% of 360,000 active; activation, % at 3 µM; CHO-K1 hM4/Gqi5, Fluo-8 calcium fluorescence, ACh EC20; 0% = ACh EC20, 100% = maximal ACh; P08173; AID 624126;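 active = activation above its plate's cutoff, the mean activation of sample wells plus 3 SD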
M4 antag – antagonists of human muscarinic M4 receptor (CHRM4). P08173. CHO-hM4 cells, ACh EC80, Fluo-8 calcium fluorescence. inhibition, % at 3 µM. 0.73% of 360,000 active. AID 624125;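 active = inhibition above its plate's cutoff, the mean inhibition of sample wells plus 3 SD, cut at about 27% in these data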;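 note: 0% = acetylcholine EC80 with DMSO and 100% = DMSO without agonist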
M1 PAM parental – M1 PAM counterscreen hit in parental CHO-K1 cells | 0.02% of 360,000 active | activation, % at 3 µM | ATP EC20, Fluo-8 calcium fluorescence; 0% at ATP EC20, 100% at ATP max;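 active = activation above the run cutoff, the mean activation of all test compounds plus 3 SD, cut at about 40% in these data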;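 note: peak over basal fluorescence ratio in a 140 s read after ATP addition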
CHO-K1 Ca antag – nonselective inhibitor or artifact in parental CHO-K1 cells; ATP-induced calcium, Fluo-8 fluorescence; inhibition, % at 3 µM; 0.6% of 360,000 active; AID 602250;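 active = inhibition above a per-plate cutoff, the plate's mean sample inhibition plus 3 SD, cut at about 24% in these data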;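 note: 0% = DMSO plus EC80 ATP and 100% = DMSO alone without ATP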
An asterisk follows results filed as active; ! = repeats disagree. Sampled rows, rich in hits. Any-hit rate of the full collection: about 2%.

SMILES	CHO-K1 Ca ag	M4 ag	CHRM4 PAM	M4 antag	M1 PAM parental	CHO-K1 Ca antag
O=C(Nc1cccc(S(=O)(=O)Nc2ccc(Cl)cc2)c1)c1ccc(Cl)nc1	14	16	-15	30*	-2	28*
COCCOC(=O)CSc1ncccc1-c1nc2cc(C)c(C)cc2[nH]1	1	4	2	-5	14	-4
Cc1ccc(C(=O)NC(=S)NNC(=O)c2ccccc2)cc1	20*	87*	-19	-2	-32	35*
COC(=O)c1cnc(N2CCOCC2)nc1C(F)(F)F	0	0	10	-12	13	-12
Cc1ccccc1-c1nc(CSc2nc3c(c(=O)[nH]2)CCC3)c(C)o1	-1	-2	8	-7	-2	5
CCN(C(=O)COC(=O)Cc1c[nH]c2ccccc12)C1CCS(=O)(=O)C1 (centres undefined)	1	1	19*	-19	-6	-5
CCCOc1ccc(C(=O)CCC(=O)NNC(=O)c2cccs2)cc1	0	6	11	-15	-15	-11
O=[N+]([O-])c1cccc(COc2ccccc2CN2CCCCC2)c1	0	1	-3	0	-6	-5
CC(=O)Nc1cc(C)ns1	0	0	-2	-9	7	-14
COc1cc2cc(CN(CCc3ccccc3C)C(=S)NCCCN3CCOCC3)c(=O)[nH]c2cc1OC	2	3	-2	-6	34	-29
Cc1cc(C)c(S(=O)(=O)N2CCc3ccccc32)c(C)c1	0	-1	-9	6	-3	4
CCOC(=O)CSc1ccc(C(=O)NCCCN2CCOCC2)cc1[N+](=O)[O-]	1	0	-17	27*	16	-6
Cn1nc(C(C)(C)C)cc1C(=O)NCc1cc(F)cc2c1OCOC2	15*	20	-12	23	-14	31*
CC1CCN(CCCCOc2cccc(Br)c2)CC1	1	5	-16	68*	15	-7
COc1cc(CN2C[C@@H](CO)O[C@@H](n3cnc4c(NCc5ccco5)ncnc43)C2)cc(OC)c1OC	2	6	-2	-3	4	-6
COc1cccc(OC)c1C(=O)Nn1c(-c2cccs2)nc2ccccc2c1=O	4	9	-2	-9	14	-4
CNC(=O)Nc1ccccc1C(=O)NCc1ccccc1	0	-3	10	87*	8	-5
CCOc1ccc(-c2nnn(CC(=O)N3CCCC(C)C3)n2)cc1 (centres undefined)	1	4	0	-1	-7	5
COc1ccccc1C(CNC(=O)c1ccc(NS(=O)(=O)c2ccc(F)c(C)c2)cc1)N1CCCC1 (centres undefined)	0	1	-5	-1	7	-1
Cc1nc(Cl)sc1C(=O)O	0	1	34*	6	7	-1
C[C@H](CO)N1C[C@H](C)[C@@H](CN(C)Cc2ccc(Cl)c(Cl)c2)Oc2c(NC(=O)Cc3ccccc3)cccc2C1=O	0	21	-8	31*	-4	3
C=CC[C@@H](CC(=O)N(CCO)Cc1ccccc1)C(=O)N[C@H](COC(=O)[C@@H](CC=C)Cc1ccc(F)cc1)Cc1ccccc1	2	11	-12	31*	9	-6
CCOC(=O)c1c(NC(C)=O)sc2c1CCCNC2=O	0	0	4	8	-10	26*
COc1cc(/C=C/C(=O)NNc2c(F)c(F)cc(F)c2F)ccc1OC(F)F	1	2	-4	4	6	-7
COC(=O)[C@@]1(Cc2ccccc2)[C@H]2C(=O)N(C)C(=O)[C@H]2[C@H]2CN(C)C(=NCc3ccccc3)N21	1	0	3	-14	18	-7
SMILES	CHO-K1 Ca ag	M4 ag	CHRM4 PAM	M4 antag	M1 PAM parental	CHO-K1 Ca antag
CCN(C(=O)COC(=O)c1nc(Cl)ccc1Cl)c1c(N)n(Cc2ccccc2)c(=O)[nH]c1=O	0	1	13	2	8	-12
COc1cc(C(O)c2nc(-c3cccc(F)c3)cs2)ccc1F (centres undefined)	2	6	4	2	-8	4
CCC(CO)NCC(O)COCc1ccc2c(c1)OCO2 (centres undefined)	0	1	20*	-13	13	-14
CCN1CCN(C(=O)c2cc(COc3ccc4ncccc4c3)on2)CC1	11	12	0	8	14	-4
COc1ccc(NC2=NCCC(=O)N2Cc2cccs2)cc1	-1	1	-1	4	-4	30*
O=c1cc(O)c2c(=O)n(C3CCCCC3)c3ccccc3c2o1	0	0	14	-18	12	-1
CCOCCCn1c(SCC(=O)Nc2ccccc2)nc2ccccc2c1=O	0	2	-7	4	-24	35*
CN(C)c1ccc(C(=O)/C=C/c2ccc(Br)cc2)cc1	1	1	5	-7	15	-12
O=C1NC(=S)NC1=Cc1ccc(Cl)cc1Cl	0	2	-3	4	-14	26*
COc1cccc(C(=O)C2CCCN(Cc3c(C)n(C)n(-c4ccccc4)c3=O)C2)c1 (centres undefined)	0	0	-26	0	20	-15
OC(C#CCN1CCCC1)(c1ccccc1)c1ccccc1	0	1	-18	98*	-9	2
O=C(Nc1nc(-c2ccc(F)cc2)cs1)c1cccc(N2C(=O)CCC2=O)c1	14	27	-14	4	9	-5
Cc1ccccc1N(Cc1nnc2n1CCCCC2)C(=O)Nc1ccccc1	0	0	27*	-14	9	-3
CCN1CCN(c2ccc(NC(=O)c3ccc(Cl)c(S(=O)(=O)N4CCCC4)c3)cc2)CC1	3	8	-13	48*	-19	9
c1ccc(-c2csc(Nc3ccc4c(c3)OCCO4)n2)cc1	0	1	0	1	5	-1
CCn1c(COc2ccc(C)cc2)nnc1SCC(=O)C(C)(C)C	2	2	-2	-9	12	-6
FC(F)(F)c1cccc(/C=N/NC(=S)NC2CCCCC2)c1	19*	1	-1	3	10	-7
CCCN(CC1CC1)C(=O)COC(=O)c1ccc(CNS(=O)(=O)c2ccc(F)c(Cl)c2)cc1	4	2	-3	2	12	-2
